RGS12 GoLoco inh = RGS12 GoLoco-Gai1 interaction inhibition; P63096; Gai1:RGS12 GoLoco peptide FP, rhodamine, 10 min; Potency, µM (titrated, usually from 61.6 µM), for the others: at the top dose activity, negative = inhibition, hits mostly inhibitors; 230,000 compounds, 0.44% hits; active = well fitted inhibition curve with a large enough effect, not every such curve was filed as active; inactive = no such curve, though single readings can be large or run the other way; also: nearly all actives have a fitted effect of over 30% in size
KAT2A inh = inhibitors of human GCN5L2 histone acetyltransferase; AID 504327; Q92830; GCN5L2 HAT assay, ThioGlo1 CoA-SH fluorescence; Potency, µM (titrated, usually from 58.9 µM), for the others: at the highest dose activity change, negative = inhibition, usual class: inhibitors; 390,000 compounds, 0.21% hits
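Free CoA generated was detected with ThioGlo1 (50uM) fluorescence at Ex340nm/Em540nm, read immediately and after 20 min at room temperature. Enzyme, 20 nM in HEPES pH 7.5 buffer, saw compounds 15 min before adding 75uM H3(1-25) peptide and 70uM acetyl-CoA.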
TR SRC2 fluor cs = alters Texas Red total fluorescence, flagging assay interference. TRb/SRC2 Texas Red total fluorescence interference. Potency, µM (series often up to 106 µM), for inactives: at the highest dose fluorescence change, negative = quenching. 280,000 compounds, 0.29% hits. AID 1479; active = well fitted curve in either direction with a large enough effect; inconclusive = small, poorly fitted or top-dose-only effect
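Human TRβ ligand-binding domain (0.6 uM) and Texas Red SRC2 peptide (20 nM) in Tris buffer with 1 uM T3 and 5% DMSO were incubated with pinned compound for 5 hr at ambient temperature. Total fluorescence was computed as S + 2P (555/632 nm).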
VDR inh = vitamin D3 receptor (human) inhibition; VDR-SRC2-3 peptide fluorescence polarization, 2 h; AID 504847; P11473; 400,000 compounds, 0.93% hits; Potency, µM, without a hit: max response, negative = inhibition, actives largely listed as inhibitors
Target sequence (P11473 whole entry, looked up): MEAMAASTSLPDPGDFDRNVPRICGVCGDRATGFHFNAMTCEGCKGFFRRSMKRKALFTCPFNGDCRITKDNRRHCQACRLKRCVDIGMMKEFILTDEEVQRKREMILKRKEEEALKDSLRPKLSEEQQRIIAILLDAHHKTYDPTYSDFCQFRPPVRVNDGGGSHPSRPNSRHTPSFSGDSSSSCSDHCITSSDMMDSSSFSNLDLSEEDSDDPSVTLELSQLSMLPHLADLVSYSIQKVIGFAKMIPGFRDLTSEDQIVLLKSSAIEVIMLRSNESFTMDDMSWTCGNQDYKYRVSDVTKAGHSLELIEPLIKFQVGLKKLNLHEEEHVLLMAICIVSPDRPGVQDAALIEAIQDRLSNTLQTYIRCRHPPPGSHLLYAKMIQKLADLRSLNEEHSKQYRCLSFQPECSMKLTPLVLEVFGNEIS
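Measured by FP: displacement of SRC2-3 coactivator peptide from VDR by library compounds, following a two-hour ambient incubation.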
TRb SRC2 PPI = disrupts binding of human TR beta to SRC2; P10828; 280,000 compounds, 0.065% hits; AID 1469; TRbeta-SRC2 peptide binding, fluorescence polarization; receptor liganded with 1 µM T3; Potency, µM (highest dose often 106 µM), without a hit: at the top dose activity change, negative = inhibition, most hits filed as inhibitors;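 also: plate controls were bound peptide for no effect and peptide without receptor for full effect; nearly all actives have a fitted effect of over 50% in size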
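Read-out is fluorescence polarization (555 nm excitation, 632 nm emission) of a Texas Red SRC2 coactivator peptide; loss of signal reflects blocked binding to human TRb ligand-binding domain in the presence of 1 uM T3.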
Numbers without * were called inactive; ? = inconclusive; nt = no result given; ! = repeats disagree; [ ] = another dose, or the depositor's remark. Hits are enriched below; roughly 1.2% of the tested compounds scored in any of these assays. Unless noted, calls follow the shape of the dose curve; as a rule, active = well fitted curve in the direction sought with a large enough effect; inconclusive = small, poorly fitted or top-dose-only effect, or another doubt; inactive = no such curve, though single readings can be large; an effect the other way counts as inactive or inconclusive. Unless noted, % is scaled to controls: 0 for no effect and ±100 for the full control effect; potency is read from the fitted curve at half-maximal effect.

SMILES	RGS12 GoLoco inh	KAT2A inh	TR SRC2 fluor cs	VDR inh	TRb SRC2 PPI
Cc1ccccc1C(=O)NCC(c1cccnc1)N1CCc2ccccc21 (configuration not stated)	nt	-7%	1%	6%	0%
Cc1cccc(NC(=O)Cn2c(=O)n(CCc3ccccc3)c(=O)c3sc4ccccc4c32)c1	nt	-3%	0%	6%	-8%
CCn1c(CSc2nccn2C)nc2cc(C(=O)O)ccc21	16µM*	0%	13µM*[fluorescent]	?	?
COC(=O)c1c(C(=O)OC)c2cccc3cc(-c4ccccc4)c4ccc1c4n32	18µM*	-11%	-2%	6%	-19%
O=C(Oc1ccccc1)N1CCC[C@@]2(CCN(c3ccncc3)C2)C1	-1%	12%	nt	1%	nt
C[C@@]12CC[C@@H]3[C@H](CCC4=CC(=O)CC[C@]43C)[C@@H]1CC[C@@H]2C(=O)COS(=O)(=O)c1ccc(Br)cc1	39%[14.2 µM]	nt	nt	nt	nt
O=c1[nH]c2ccc(NCc3ccc(-c4ccc(Cl)cc4)o3)cc2[nH]1	nt	-21%	100µM*[quencher]	17%	?
Cc1ccc(C)c(NC(=S)NNc2ccc(F)cc2F)c1	nt	-2%	nt	10µM*	nt
C/C(CCC(=O)OC[C@@H]1O[C@H](C#Cc2ccccc2)C=C[C@@H]1Oc1ccc(C)cc1)=N/OC[C@@H](C)[C@H](OCc1ccccc1)C(C)C	nt	nt	-1%[11.2 µM]	nt	6%[11.2 µM]
O=c1oc2ccccc2c(O)c1/C=N/c1nc(-c2ccc(O)c(O)c2)cs1	70%[14.2 µM]	nt	nt	nt	nt
N#CC1=C2SCN(Cc3ccccc3)CN2C(=O)CC1c1ccc2c(c1)OCO2 (configuration not stated)	-24%	-26%	2%	50µM*	-18%
Cc1ccc(OCC(=O)NCC2(N3CCN(C)CC3)CCCCC2)cc1	nt	-14%	7%	5%	-2%
CC1=NN(c2ccccc2)C(=O)/C1=C\c1ccc(Br)s1	-13%	0%	-6%	-25%	-11%
Cc1ccccc1-c1cncnc1NCCN1CCOCC1	-14%	-23%	-8%	?	5%
C=CC1=C2C=C(C3CC3)N(C3CCCCC3)C=C2C(=O)C(C)(OC(=O)c2ccco2)C1=O (configuration not stated)	3%[14.2 µM]	nt	-1%[11.2 µM]	nt	-1%[11.2 µM]
Cc1ccccc1C(=O)/C(C#N)=N/Nc1c(C)n(C)n(-c2ccccc2)c1=O	-3%	-5%	8%	-23%	-3%
Cc1ccc(S(=O)(=O)CCCS(=O)(=O)c2ccc(C)cc2)cc1	-4%	7%	-4%	-5%	-3%
CCCN1C(=O)C(=O)c2cc(C)ccc21	nt	-6%	nt	-8%	nt
CC(C)N1CC2=C(OC(N)=C(C#N)C2c2cccnc2)/C(=C/c2cccnc2)C1 (configuration not stated)	-96%	-1%	45µM*[fluorescent]	-24%	45µM*
CN(C)c1ccc(N/C=C/C(=O)C(C)(C)C)cc1	-5%	-6%	?	16µM*	45µM*
Cc1cccc(N=Nc2c(C)c(C#N)c(O)[nH]c2=O)c1	5µM*	-3%	3%	11%	4%
CCOc1ccccc1C(=O)Nc1nnc(COC)s1	50µM*	-3%	-20%	-4%	4%
O=C1CCC[C@@H]2CC(NCc3ccc(Cl)c(Cl)c3)C[C@@H]3CCN1[C@H]23 (some centres not stated)	77%[88.7 µM]	-11%[88.6 µM]	-32%	-9%	-7%
C/C(=C(/CCO)SS/C(CCO)=C(\C)N(C=O)Cc1cnc(C)nc1N)N(C=O)Cc1cnc(C)nc1N	nt	-3%	nt	32µM*	nt
CN(C)C(=S)N=c1ssc(=S)n1Cc1cccnc1	nt	nt	nt	50µM*	nt
SMILES	RGS12 GoLoco inh	KAT2A inh	TR SRC2 fluor cs	VDR inh	TRb SRC2 PPI
CCc1ccc(NC(=O)C(=O)NCC(c2cccnc2)N2CCN(c3ccc(F)cc3)CC2)cc1 (configuration not stated)	nt	-6%	100µM*[quencher]	7%	-18%
CC/C(=C(\c1ccccc1)c1ccc(OCCN(C)C)cc1)c1ccc(O)cc1	-13%	nt	-1%	nt	-2%
COc1ccc(OC)c(NC(=O)C(CC(=O)O)NCc2ccco2)c1 (configuration not stated)	-14%	3.2µM*	1%	12%	2%
O=C(O)c1ccc2c3c(ncnc13)-c1ccccc1C2=O	18µM*	-12%	4%	-12%	-13%
Fc1ccccc1-n1[nH]nnc1=S	-7%	nt	-2%	45µM*	-10%
Cc1ccc(Cl)cc1NC(=S)Nn1cnnc1	nt	4%	nt	79µM*	nt
COc1cc2ccccc2cc1C(=O)Nc1ccc2oc(-c3cccc(C)c3)nc2c1	nt	17%	3.2µM*[quencher]	-15%	?
CCN1CCN(C(=S)c2ccc([N+](=O)[O-])cc2)CC1	2%	-5%	-1%	71µM*	1%
Cc1cccc(OCCN2C(=O)C(=O)c3cccc(C)c32)c1	-10%	-2%	-3%	?	5%
CC1/C=C/C=C/C=C/C=C/C=C/C=C/C=C/C(OC2OC(C)C(O)C(N)C2O)CC2O[C@@](O)(CC(O)CC(O)C(O)CCC(O)CC(O)CC(=O)OC(C)[C@H](C)C1O)CC(O)C2C(=O)O (some centres not stated)	122%	-23%	18%	50µM*	?
Cc1ccccc1OCC(=O)NCC(=O)OCC(=O)c1ccc(F)cc1	nt	nt	nt	-17%	nt
Cn1c(=O)n2n(c1=O)[C@H]1[C@H](O)[C@H]3O[C@@H]3/C(=N/OC[C@@H](O)COCc3ccco3)[C@@H]1CC2	nt	nt	-2%[11.2 µM]	nt	-1%[11.2 µM]
FC(F)(F)c1ccccc1Cl	0%	nt	0%	nt	-3%
O=C1CCc2ccccc2N1	6%	?	-1%	-15%	-2%
CC(C)c1ccc(C(C)C)cc1	nt	nt	-3%[201 µM]	nt	4%[201 µM]
CCCCCCCCCCO	nt	nt	0%[5.17e+03 µM]	nt	3%[5.17e+03 µM]
COc1cc(Br)cc(CN2CCN(C/C=C/c3ccccc3)CC2)c1O	-3%	-7%	-6%	-12%	-8%
COc1ccc(C2NC(c3ccc4c(c3)OCO4)=CC(c3ccccc3O)N2)cc1OC (configuration not stated)	nt	nt	nt	-21%	nt
Cn1c2ccccc2c(=O)c2ccc(NCCc3cccs3)cc21	nt	10µM*	nt	-10%	nt
O=C(O)/C=C\C=C/c1ccc2c(c1)OCO2	5%[14.2 µM]	nt	nt	nt	nt
O=c1cnn([C@@H]2O[C@H](CO)[C@@H](O)[C@H]2O)c(=O)[nH]1	11%	-1%	1%	-15%	2%
COc1ccc(C2=NCCc3cc(OC)c(OC)cc32)cc1OC	-13%	-5%	-3%	8%	0%
Cc1ccc(-c2nc(NC(=O)CSc3ncn[nH]3)ns2)cc1	-10%	-1%	0%	14µM*	-2%
O=C(Oc1ccccc1)N1CCC2(CC1)CCN(c1ccncc1)CC2	2.8µM*	-12%	nt	-1%	nt
Cc1ccccc1-c1cncnc1Nc1ccccc1	-4%	-28%	nt	45µM*	nt
CNC(=O)C1C(=S)NC(N)=C(C#N)C1c1ccccc1 (configuration not stated)	-14%	4%	-5%	20µM*	-1%
O=C(CS(=O)c1ccc(C(F)(F)F)cc1[N+](=O)[O-])Oc1ccc(Cl)cc1 (configuration not stated)	8%	-7%	1%	50µM*	3%
Nc1nc(-c2c[nH]c3ccccc23)cs1	97%	-2%	35µM*[fluorescent]	134%	17%

Screens: PubChem, National Center for Advancing Translational Sciences (NCATS)
